Assay outcomes deposited in PubChem by National Center for Advancing Translational Sciences (NCATS).
FBPA coupling cs: coupling enzyme interference in Giardia aldolase counter-screen | activity change, negative = inhibition, % at 58.2 µM, hits read low | coupling enzyme system counterscreen, AmpLite Red fluorescence | hit rate 0.67% among 290,000; in the data active = activity change below about -30%
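Counterscreen of the coupled detection system alone, without aldolase: glyceraldehyde-3-phosphate coupling enzymes plus AmpLite Red readout. Compounds at 57.5 uM final, 10 min RT preincubation, 20 min RT reaction, fluorescence 525/598 nm.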
Tau ThT inhib: blocks human tau fibril formation measured by thioflavin T. P10636. recombinant tau K18 P301L, heparin-induced fibrillization, ThT fluorescence. Potency, µM (doses to about 57.4 µM), for inactives: at the highest dose activity, negative = inhibition, most hits filed as inhibitors. hit rate 2.1% among 270,000. AID 1460; note: potency is the fitted concentration of half-maximal effect; nearly all actives have a fitted effect of over 55% in size
Target sequence (P10636 561-689 P618L limits assumed): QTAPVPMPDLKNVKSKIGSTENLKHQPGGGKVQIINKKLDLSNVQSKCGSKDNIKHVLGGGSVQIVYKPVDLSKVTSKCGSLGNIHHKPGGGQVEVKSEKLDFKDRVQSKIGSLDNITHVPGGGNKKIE
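Heparin-induced (20 uM) aggregation of recombinant human K18 P301L tau, 15 uM unlabeled with 0.24 uM labeled, pH 7 acetate buffer, 6 hr at 37 C with compound. Fibrils quantified by 30 uM ThT fluorescence after 1 hr ambient incubation.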
Sfp inh: blocks B. subtilis Sfp PPTase activity. Biochemical Sfp PPTase activity, qHTS. Q9F4F7. Potency, µM, for inactives: largest response in the series, negative = inhibition, actives largely listed as inhibitors. AID 1490. hit rate 3.5% among 310,000;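 note: the enzyme is Sfp with the accession as filed and its product quenches rhodamine fluorescence; potency is the fitted concentration of half-maximal effect; 0% = enzyme reaction without inhibitor and -100% = no enzyme wells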
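After 15 min at room temperature with compound, 15 nM Sfp received 5 uM rhodamine-CoA plus 12.5 uM BHQ-2-ybbR (50 mM Hepes pH 7.6, 10 mM MgCl2). Rate came from the fluorescence difference over 30 min, ex 525/em 598 nm.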
Tau fibril FP: tau fibrillization inhibition (FP); K18 P301L tau heparin fibrillization, Alexa594 FP, 6 h; Potency, µM (series often up to 57.7 µM), without a hit: top-dose activity, negative = inhibition, usual class: inhibitors; hit rate 0.39% among 280,000; AID 1468; note: potency is the fitted concentration of half-maximal effect; nearly all actives have a fitted effect of over 55% in size
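Read-out: fluorescence polarization of Alexa 594-labeled tau (0.24 uM), 555 nm excitation, 632 nm emission. Mixtures held 15 uM unlabeled K18 P301L, compound and 20 uM heparin, pH 7 acetate buffer, incubated 6 hr at 37 C.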
Tau fluor counter: counter-screen for tau fibril formation inhibitors; hit rate 0.93% among 280,000; Potency, µM (top dose mostly 57.7 µM), for the others: at the top dose activity change, negative = decrease; tau K18 P301L (four-repeat tau fragment) Alexa594 fluorescence, heparin fibrillization; AID 1463; note: potency is the fitted concentration of half-maximal effect; nearly all actives have a fitted effect of over 55% in size
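Human K18 P301L tau (15 uM unlabeled plus 0.24 uM Alexa 594-labeled, final) in 100 mM sodium acetate pH 7 was mixed with compound and 20 uM heparin and incubated 6 hr at 37 C.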
Numbers without * were called inactive; u = inconclusive; x = not tested or not shown; [ ] = another dose, or the depositor's remark. A selection: hits, their analogues and other compounds. The true share with any hit is near 5.2%. Unless noted, calls come from the whole dose curve; as a rule, active = well fitted curve in the direction sought with a large enough effect; inconclusive = small, poorly fitted or top-dose-only effect, or another doubt; inactive = no such curve, though single readings can be large; an effect the other way counts as inactive or inconclusive. Unless noted, % is set by controls: 0 for no effect and ±100 for the full control effect.

SMILES	FBPA coupling cs	Tau ThT inhib	Sfp inh	Tau fibril FP	Tau fluor counter
CCSc1ncc(/C=N/Nc2ccc(Cl)cc2)n1C	-22	7.9µM*	28µM*	-15%	6.3µM*[quencher]
O=C(Nc1nnc(C2CC2)s1)C1Cc2ccccc2CN1C(=O)c1ccco1 (stereo unspecified)	-4	u	40µM*	-14%	-14%
COCCCNC(=O)c1ccc(Cn2c(=O)c3cccn3c3cccnc32)cc1	x	-8%	x	-7%	-15%
COc1ccc(C(=O)NC(=S)Nc2ccccc2[N+](=O)[O-])cc1OC	1	-10%	89µM*	-8%	-11%
COc1cccc(NS(=O)(=O)c2cc(-c3cnc(C4CC4)o3)ccc2C)c1	x	-2%	x	0%	u
N#Cc1c(SCC(=O)Nc2cccc(C(F)(F)F)c2)sc2c(O)cc(=O)[nH]c12	0	x	40µM*	x	x
CCCCCCCCCCCCC/C=C/[C@@H](O)[C@H](CO)N(C)C	-2	-4%	15%	-3%	-6%
Cc1ccc2nc(C)cc(N3CCOCC3)c2c1	0	5%	-11%	0%	0%
NS(=O)(=O)c1ccc(NC(=S)NCc2cccs2)cc1	1	-3%	20µM*	1%	-7%
CCCCC#Cc1ccccc1CC(=O)Nc1ccccc1	-2	u	13%	-10%	-19%
CCOC(=S)SCC(=O)Nc1nc(C)c(C)s1	-4	u	56µM*	-6%	-5%
O=C(NCc1ccccc1Cl)C1CCCN(C(=O)c2cnn(-c3ccc(F)cc3)c2-n2cccc2)C1 (stereo unspecified)	x	-3%	x	13%	-1%
CCN(CC)CCCNC(=O)c1ccc2c(c1)N(Cc1c(F)cccc1Cl)C(=O)c1ccccc1S2	x	-15%	x	-4%	-26%
O=C(CCSc1ccc(Cl)cc1)N1CCN(c2ccc(O)cc2)CC1	-2	u	79µM*	-5%	u
COc1cccc(-n2c(SCC(N)=O)nc3c([nH]c4ccccc43)c2=O)c1	0	-17%	20µM*	3%	-7%
O=C(Nc1ccc(OCC(=O)N2CCC(Cc3ccccc3)CC2)cc1)c1ccco1	-2	u	89µM*	-4%	-20%
Nc1n[nH]c(N)c1N=Nc1ccc(Cl)cc1Cl	0	3.5µM*	-18%	7%	u
O=C(O)c1cc(-c2ccc(/C=C3/SC(=S)N(Cc4ccccc4)C3=O)o2)ccc1Cl	-2	10µM*	50µM*	-6%	2%
CCc1cccc(NC(=O)c2ccc(CNS(=O)(=O)c3ccc4c(c3)C(C)(C)C(=O)N4C)cc2)c1	x	-5%	x	-1%	u
COC(=O)c1cc2sc(Cl)cc2n1CC(=O)Nc1cc(C)cc(C)c1	x	-16%	x	-3%	-23%
Cc1ccc(NC(=S)NNC(=S)Nc2cccc(C(F)(F)F)c2)cc1	-1	x	28µM*	u	14µM*[quencher]
O=C(O)CN1C(=O)/C(=C\c2cc([N+](=O)[O-])ccc2OCc2ccccc2Cl)SC1=S	12	x	79µM*	x	x
Nc1nc(SCC(=O)Nc2c(Br)cc([N+](=O)[O-])cc2Br)n[nH]1	0	-9%	9%	1%	-3%
COc1ccc(Oc2ncc3ncc(=O)n(Cc4ccc(F)cc4)c3n2)cc1	-2	x	7%	x	x
O=C(Nc1ccc(N2CCCC(O)C2)cc1)c1snc2c(=O)[nH]cnc12 (stereo unspecified)	2	3.5µM*	-4%	0%	-29%
SMILES	FBPA coupling cs	Tau ThT inhib	Sfp inh	Tau fibril FP	Tau fluor counter
S=C(Nc1ccc2nccnc2c1)N1CCOCC1	-34*	25µM*	35µM*	u	-28%
O=C1S/C(=C\c2ccc(O)c([N+](=O)[O-])c2)C(=O)N1Cc1cccc([N+](=O)[O-])c1	9	11µM*	-29%	18%	u
CN(C(=O)CSc1nc2ccccc2n1CC(=O)N(C)c1ccc(F)cc1)c1ccccc1	x	9%	x	-2%	2%
CN(C)c1ncc(CN2CCC(CO)(CCCc3ccccc3)CC2)s1	2	0%	-4%	5%	4%
Clc1cccc(-c2nc3ccccn3c2Nc2ccc3c(c2)OCCO3)c1	x	u	x	u	7.9µM*[quencher]
CCN(CC)Cc1cc(O)c(CN(CC)CC)cc1O	-33*	11µM*	10µM*	u	u
CCN(CC)CCCNC(=O)c1cc(-c2ccc(OC)c(OC)c2)on1	x	-5%	x	-8%	-14%
Cc1[nH]n(C2=NCCS2)c(=O)c1N=Nc1cccc(C(F)(F)F)c1	6	13µM*	12%	5%	-16%
CCOC(=O)c1c(NC(=O)c2ccc(Br)cc2)sc2c1CCCC2	x	u	x	u	-12%
O=C(/C=C/c1ccc(Cl)c(Cl)c1)n1cccn1	0	14µM*	14%	u	-11%
COc1ccc(C(=O)Nc2nnc(SCc3cc(=O)n4cc(Cl)ccc4n3)s2)cc1	x	-17%	x	5%	-2%
CC1=C(C(=O)NCc2cccc(Cl)c2)C2(CCCCCC2)OC1=O	x	-12%	x	-5%	-24%
COc1ccc(NC(=O)C2=NN(C3CCS(=O)(=O)C3)C(=O)CC2)cn1 (stereo unspecified)	-42*	-4%	17%	2%	-10%
Cc1nc(NCCO)c2nc(-c3ccccc3)n(CCCN(C)C)c2n1	1	7%	38%	13%	6%
Cc1coc2c1C(=O)C(=O)c1c-2ccc2c(C)cccc12	-55*	2µM*	-4%	u	-28%
CN1CCN(C(c2ccc(Br)cc2)c2cc(Cl)c3cccnc3c2O)CC1 (stereo unspecified)	-3	x	50µM*	x	x
Cc1c(C(C)(C)C)c(C=S)n2ccccc12	-5	u	50µM*	-8%	-26%
CCC(=O)Nc1nc(C)c(-c2csc(Nc3ccc(C(=O)O)cc3)n2)s1	-2	x	u	x	x
CCOC(=O)c1sc(N2C(=O)C(O)=C(C(=O)c3ccc(C)o3)C2c2ccc(OC)c(OC)c2)nc1C (stereo unspecified)	x	x	12%	x	x
COc1ccc(N2CN=C3SCC(=O)N3C2)cc1	0	-15%	12%	-1%	-1%
COc1ccc(OC)c(CNc2ncc(-c3ccc(Cl)cc3)n2C)c1	x	u	x	6%	-22%
COc1cccc(OC)c1C(=O)NC(=S)N1CCCCC1c1cccnc1 (stereo unspecified)	-1	x	-10%	x	x
N#C/C(=C\Nc1ccc2cn[nH]c2c1)c1nc(-c2ccccc2)cs1	-3	-12%	56µM*	-17%	u
O=[N+]([O-])c1ccc(Sc2cccc3cccnc23)c2cccnc12	-34*	u	-25%	-17%	-29%
CN(C)c1ccc2c(-c3ccccc3)c3ccc(=[N+](C)C)cc-3oc2c1	20	x	u	x	x
Cc1cccc(NC(=O)CN2C(=O)S/C(=C\c3ccc(O)c([N+](=O)[O-])c3)C2=O)c1	6	6.3µM*	-8%	1%	u
